Screening results: PubChem BioAssay, National Center for Advancing Translational Sciences (NCATS)
RGS4 inhibitor: inhibitors of human regulator of G protein signaling 4; P49798; Transcreener GDP fluorescence polarization, RGS4-accelerated GTP hydrolysis; Potency, µM (highest dose often 114 µM), most hits filed as inhibitors; hit rate 0.039% among 390,000; AID 504845; note: nearly all actives have a fitted effect of over 75% in size
Target sequence (P49798 whole entry, looked up): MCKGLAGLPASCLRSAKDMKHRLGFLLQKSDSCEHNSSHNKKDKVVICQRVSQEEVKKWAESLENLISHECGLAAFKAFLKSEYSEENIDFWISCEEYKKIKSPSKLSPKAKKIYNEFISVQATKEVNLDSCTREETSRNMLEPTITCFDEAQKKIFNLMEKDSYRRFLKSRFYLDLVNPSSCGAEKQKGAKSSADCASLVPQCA
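MLSMR compounds (23 nl, pin-transferred) preincubated 10 min at room temperature with a 500nM (2x) first reagent, then RGS4 at 900nM (2x) plus Transcreener GDP mix added; fluorescence polarization (620/688 nm) read before and after 90 min at 30 °C.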
RECQ1 inh: inhibitors of human RECQ1 DNA helicase. P46063. Potency, µM (titrated, usually from 57.3 µM), actives largely listed as inhibitors. AID 2549. RECQ1 DNA unwinding, red fluorescence kinetic read. hit rate 0.54% among 240,000; note: nearly all actives have a fitted effect of over 30% in size
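50 nM RECQ1T1 preincubated 15 min with compound in Tris pH 8.0 buffer with MgCl2, DTT, Tween-20 and 2.5 ug/ml poly(dI-dC); started with 200 nM TAMRA/BHQ-2 forked duplex and 2 mM ATP. Unwinding read as fluorescence (525/598 nm), two reads 2 h apart.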
KAT2A inh: GCN5L2 (KAT2A) acetyltransferase inhibition | Q92830 | GCN5L2 HAT assay, ThioGlo1 CoA-SH fluorescence | Potency, µM (top dose mostly 58.9 µM), actives largely listed as inhibitors | hit rate 0.21% among 390,000
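GCN5L2 (20nM final) in 50mM HEPES, 0.1mM EDTA pH 7.5, 0.01% Tween-20 was preincubated 15 min at room temperature with compound, then given ThioGlo1 (50uM), H3(1-25) peptide (75uM) and acetyl-CoA (70uM); CoA-thiol fluorescence (Ex340/Em540) was read at 0 and 20 min.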
TDP1 block: blocks human tyrosyl-DNA phosphodiesterase 1. Potency, µM (series often up to 130 µM), usual class: inhibitors. hit rate 0.28% among 350,000. recombinant TDP1, AlphaScreen DNA substrate cleavage. Q9NUW8; note: nearly all actives have a fitted effect of over 40% in size
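AlphaScreen read-out: signal falls as enzyme removes the 3' tyrosine-FITC from a 5'-biotinylated DNA oligo (15 nM, 5 min, RT). Enzyme was E. coli-made recombinant Tdp1 at 1 nM, exposed to compound for 15 min beforehand; beads 10 ug/ml, 10 min.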
BLM inh: Bloom syndrome helicase (human) inhibition. AID 2528. Potency, µM (series often up to 56.1 µM), most hits filed as inhibitors. hit rate 0.2% among 350,000. P54132. recombinant BLM DNA unwinding, fluorescence dequenching; note: nearly all actives have a fitted effect of over 35% in size
APE1 inh-1: inhibitors of human APE1 endonuclease. P27695. recombinant APE1, TAMRA/BHQ-2 abasic DNA cleavage fluorescence. Potency, µM (doses to about 65.8 µM), usual class: inhibitors. hit rate 0.35% among 350,000. AID 2517; note: nearly all actives have a fitted effect of over 55% in size
Target sequence (P27695 whole entry, looked up): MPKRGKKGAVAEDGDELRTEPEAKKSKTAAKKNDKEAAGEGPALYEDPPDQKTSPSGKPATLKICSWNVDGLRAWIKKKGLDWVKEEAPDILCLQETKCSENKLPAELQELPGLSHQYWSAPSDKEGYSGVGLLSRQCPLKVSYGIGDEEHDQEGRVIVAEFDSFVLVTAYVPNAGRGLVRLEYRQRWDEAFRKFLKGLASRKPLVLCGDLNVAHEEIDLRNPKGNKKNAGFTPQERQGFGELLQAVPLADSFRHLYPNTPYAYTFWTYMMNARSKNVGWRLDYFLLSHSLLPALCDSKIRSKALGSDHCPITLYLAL
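Step 1: APE1 (0.75 nM) with compound, 15 min RT. Step 2: add 50 nM fluorophore/quencher THF duplex. Step 3: three fluorescence reads 60 s apart (525/598 nm); read 3 minus read 1 = reaction progress.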
DNA dye displace: DNA dye displacement counter-screen activity. shares compounds with APE1 inh-1. DNA fluorescent dye displacement counterscreen, fluorescence. Potency, µM (highest dose often 28.5 µM), usual class: inhibitors. hit rate 7% among 480. AID 2564;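 note: loss of thiazole orange fluorescence as the dye is displaced from duplex DNA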
EndoIV counter: counter-screen for APE1 inhibitors: inhibitors of E. coli endonuclease IV. hit rate 4% among 560. Potency, µM (top dose mostly 27.1 µM), hits mostly inhibitors. E. coli Endo IV, fluorogenic AP-site DNA cleavage. AID 2565. shares compounds with APE1 inh-1
APE1 inh-2: APE1 (human) endonuclease inhibition, confirmation; purified APE1, fluorogenic abasic-site DNA cleavage; Potency, µM (highest dose often 57.1 µM), usual class: inhibitors; hit rate 44% among 750; shares compounds with APE1 inh-1; note: nearly all actives have a fitted effect of over 30% in size
APE1 FP: APE1 (human) DNA binding inhibition, fluorescence polarization; Potency, µM (highest dose often 28.5 µM), actives largely listed as inhibitors; hit rate 7% among 480; APE1 binding to TAMRA-labelled double-stranded DNA, fluorescence polarization displacement; shares compounds with APE1 inh-1; AID 2573
RECQ1 inh conf: confirmation of human RECQ1 helicase inhibitors | hit rate 28% among 610 | shares compounds with RECQ1 inh | RECQ1 helicase DNA unwinding, fluorescence | Potency, µM (series often up to 229 µM), hits mostly inhibitors; note: nearly all actives have a fitted effect of over 45% in size
RECQ1 ADP FP: displaces ADP in a fluorescence polarization counter-screen for RECQ1 hits; shares compounds with RECQ1 inh; hit rate 27% among 530; ADP fluorescence polarization displacement counterscreen; Potency, µM (highest dose often 228 µM), usual class: inhibitors; AID 2711; note: nearly all actives have a fitted effect of over 45% in size
Each line names hits and unclear results; the compound was inactive in the other large screens (follow-up assays come after a bar, where shown); ! = repeats disagree. Hits are enriched below; roughly 0.87% of the tested compounds scored in any of these assays. Calls come from the whole dose curve; as a rule, active = well fitted curve in the direction sought with a large enough effect; inconclusive = small, poorly fitted or top-dose-only effect, or another doubt; inactive = no such curve, though single readings can be large; an effect the other way counts as inactive or inconclusive.

Clc1ccc(Cl)c(Cl)c1	none (no result: RGS4 inhibitor, KAT2A inh, BLM inh)
CC1=C[C@@H]2c3cccc4[nH]cc(c34)C[C@H]2N(C)C1	APE1 inh-1 inconclusive
N#CSCSC#N	APE1 inh-1 inconclusive (no result: RGS4 inhibitor, KAT2A inh, BLM inh)
O=C1C=CC(=O)c2c(O)cccc21	RECQ1 inh 4.47µM, KAT2A inh 0.631µM, BLM inh 5.62µM, APE1 inh-1 0.316µM (no result: RGS4 inhibitor) | EndoIV counter inactive | APE1 inh-2 inconclusive | RECQ1 inh conf 7.94µM | RECQ1 ADP FP inconclusive
CC(=O)OCC1=C(C(=O)O)N2C(=O)C(NC(=O)CCCC(N)C(=O)O)C2SC1 (stereo unspecified)	TDP1 block 25.1µM, BLM inh inconclusive, APE1 inh-1 22.4µM (no result: RGS4 inhibitor) | DNA dye displace inactive | EndoIV counter inactive | APE1 inh-2 inactive | APE1 FP inactive
N#CC(Cl)Cl	none (no result: RGS4 inhibitor, KAT2A inh, BLM inh)
C/C=C(/C)C(=O)O[C@H]1C(C)=C2C([C@@H]1OC(=O)CCCCCCC)[C@@](C)(OC(C)=O)C[C@@H](OC(=O)CCC)[C@@]1(O)[C@H]2OC(=O)[C@@]1(C)O (stereo partly specified)	none (no result: RGS4 inhibitor, KAT2A inh, BLM inh) | EndoIV counter 10µM | APE1 inh-2 inconclusive
COc1ccc(CN2C(=O)NC(=O)/C(=C\c3ccco3)C2=O)cc1	RGS4 inhibitor inconclusive, RECQ1 inh inconclusive, KAT2A inh inconclusive, BLM inh inconclusive, APE1 inh-1 22.4µM (no result: TDP1 block) | DNA dye displace inconclusive | EndoIV counter inactive | APE1 inh-2 14.1µM | APE1 FP inactive
CC1=C2C3OC(=O)C(C)C3CC[C@@]2(C)C=CC1=O (stereo partly specified)	KAT2A inh inconclusive, TDP1 block 14.1µM!, APE1 inh-1 inconclusive | EndoIV counter inactive | APE1 inh-2 inactive
COc1cc(OC)c(OC)cc1/C=C1/C(=O)NC(=O)N(Cc2ccccc2)C1=O	RGS4 inhibitor inconclusive
Oc1ccccc1O	RGS4 inhibitor inconclusive, RECQ1 inh 15.8µM!, TDP1 block inconclusive, APE1 inh-1 28.2µM! (no result: BLM inh) | EndoIV counter inactive | APE1 inh-2 inactive
CCCCCCC(=O)OC1CC(C)(C)NC(C)(C)C1	none
O=c1cc(-c2ccc(O)cc2)oc2c([C@H]3O[C@@H](CO)[C@@H](O)[C@@H](O)[C@@H]3O)c(O)cc(O)c12	APE1 inh-1 inconclusive (no result: RGS4 inhibitor)
NC(Cc1cc(O)c(O)cc1O)C(=O)O (stereo unspecified)	RGS4 inhibitor 2.99µM, RECQ1 inh 0.631µM, KAT2A inh 0.631µM, TDP1 block 0.178µM, APE1 inh-1 0.106µM (no result: BLM inh) | EndoIV counter inactive | APE1 inh-2 0.794µM | RECQ1 inh conf 44.7µM | RECQ1 ADP FP 20µM
CC[C@@]1(O)C(=O)OCc2c1cc1n(c2=O)Cc2cc3ccccc3nc2-1	KAT2A inh inconclusive | EndoIV counter inactive | APE1 inh-2 inactive
CN1Cc2ccccc2[C@@H]2c3cccc4[nH]cc(c34)C[C@H]21	RGS4 inhibitor inconclusive, APE1 inh-1 inconclusive | DNA dye displace inactive | EndoIV counter inactive | APE1 inh-2 inconclusive | APE1 FP inactive
Cc1cc(=O)oc2c3c(cc(OCC(=O)N4CCC[C@H]4C(=O)O)c12)OC(C)(C)CC3	KAT2A inh inconclusive (no result: RECQ1 inh, TDP1 block)
C[S@@](=O)CCCCN=C=S	APE1 inh-1 inconclusive (no result: RGS4 inhibitor)
O=C1NC(=O)N(c2ccc3c(c2)OCO3)C(=O)/C1=C\c1ccc(-c2ccccc2C(=O)O)o1	RGS4 inhibitor inconclusive, TDP1 block 11.2µM, APE1 inh-1 20µM | DNA dye displace inactive | EndoIV counter inactive | APE1 inh-2 10µM | APE1 FP inactive
Clc1cnc(Oc2ccc(Oc3ncc(Cl)cc3Cl)cc2)c(Cl)c1	none | EndoIV counter inactive | APE1 inh-2 inactive
CCc1c(C(=O)OC)ncc2[nH]c3cc(OC)c(OC)cc3c12	none (no result: RGS4 inhibitor, KAT2A inh, BLM inh) | EndoIV counter inactive | APE1 inh-2 inactive
Cc1cc(/C=C2/C(=O)NC(=O)N(Cc3ccco3)C2=O)c(C)n1-c1ccccc1	RGS4 inhibitor inconclusive, RECQ1 inh 28.2µM, APE1 inh-1 inconclusive | DNA dye displace inactive | EndoIV counter inactive | APE1 inh-2 inconclusive | APE1 FP inactive
CCc1nn(CC(=O)N2CCN(Cc3ccc4c(c3)OCO4)CC2)c(=O)c2cc3occc3n12	none
O=C(O)c1ccccc1O	KAT2A inh inconclusive
